YB-1 expression – YB-1 expression inhibition | delta delta Cp (YB-1 minus CDIP) (concentration not given with the values) | AID 434959 | U2OS, qRT-PCR YB-1 vs CDIP delta delta Cp, 16 h; active compounds read high; zero = DMSO, each unit about twofold | 30,000 tested, 0.37% active;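 active = delta delta Cp rounded down to an integer at or above 3, about 3 SD of DMSO wells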;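 also: higher means less YB-1 transcript or more CDIP transcript relative to DMSO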
MITF inhib – blocks MITF activity. TRPM1 promoter luciferase, luminescence, 24 h. inhibition, % (no concentration beside the values). 37,000 tested, 0.28% active; in the data active = inhibition above about 85%;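 also: human melanocyte line stably carrying TRPM1 promoter luciferase reporter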
BJeLR viab HTS – compounds reducing viability of BJeLR cells | BJeLR fibroblasts viability, CellTiterGlo ATP luminescence, 48 h; HRASV12, hTERT and SV40 LT/ST transformed | viability loss activity score, % (test concentration not listed) | 30,000 tested, 0.64% active; in the data active = viability loss activity score above about 50%;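 also: higher score means fewer live cells and less ATP luminescence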
U2OS ROS induce – inducers of reactive oxygen species in cancer cells. U2OS ROS induction, H2DCF-DA fluorescence. ROS induction (% of piperlongumine), % at 10 µM. 46,000 tested, 2% active; in the data active = ROS induction above about 79%, passing the limit was not always enough;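 also: 0% = DMSO vehicle median and 100% = reference compound median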
* hit, by the source's call; x = no result given. An excerpt weighted towards active compounds, which were near 2.5% of everything screened.

SMILES	YB-1 expression	MITF inhib	BJeLR viab HTS	U2OS ROS induce
C=CCNC(=O)[C@@H]1[C@H]2C(=O)O[C@H](c3ccccc3)[C@H](c3ccccc3)N2[C@H](c2ccc(OCCO)cc2)[C@@]12C(=O)Nc1ccc(C#CC3(O)CCCCCC3)cc12	-0.17	x	x	85.1*
C=CCNC(=O)[C@@H]1[C@H]2C(=O)O[C@H](c3ccccc3)[C@H](c3ccccc3)N2[C@H](c2ccccc2OCCO)[C@@]12C(=O)Nc1ccc(C#CC3(O)CCCCCC3)cc12	-0.221	x	x	145.7*
Cc1ccc(S(=O)(=O)N(C)C[C@@H]2Oc3ccc(NC(=O)Nc4c(C)noc4C)cc3CC(=O)N([C@H](C)CO)C[C@H]2C)cc1	-0.127	4.4	x	-1.3
C[C@@H]1CN([C@H](C)CO)C(=O)c2cc(NC(=O)Cc3ccccc3)ccc2O[C@@H]1CN(C)S(=O)(=O)c1ccccc1	17.6*	0.7	-2.0	-1.9
COc1ccc(C#Cc2ccc3c(c2)[C@]2(C(=O)N3)[C@H](C(=O)N3CCN(c4ncccn4)CC3)[C@H]3C(=O)O[C@H](c4ccccc4)[C@H](c4ccccc4)N3[C@@H]2c2ccccc2OCCO)cc1	0.293	x	x	27.6
CC(C)CC1C(=O)N2CCC[C@H]2C2(O)O[C@](NC(=O)C3C=C4c5cccc6[nH]c(Br)c(c56)C[C@H]4N(C)C3)(C(C)C)C(=O)N12 (stereo partly drawn)	0.207	-2.4	-4.6	24.1
COc1ccc(CN(C)C[C@H]2OCCCC[C@@H](C)Oc3ccc(NS(=O)(=O)c4ccc(C)cc4)cc3C(=O)N([C@H](C)CO)C[C@@H]2C)cc1	-0.649	0.7	x	29.0
C[C@H]1CN([C@@H](C)CO)C(=O)c2cccc(NC(=O)Nc3ccc4c(c3)OCO4)c2O[C@@H]1CN(C)Cc1ccc(-c2ccccc2)cc1	-0.303	15.9	1.8	15.7
C=CCOC(=O)[C@H]1[C@@H]2C(=O)O[C@@H](c3ccccc3)[C@@H](c3ccccc3)N2[C@@H](c2ccc(OCCOC(=O)[C@@H]3C[C@@H]4C(=O)NCC(=O)N4[C@@H]3c3ccc(O)cc3)cc2)[C@]12C(=O)Nc1ccccc12	0.068	x	x	115.7*
C[C@H](CO)N1C[C@H](C)[C@H](CN(C)C(=O)Nc2ccc3c(c2)OCO3)Oc2ncc(/C=C/c3ccccc3)cc2C1=O	0.451	x	x	119.8*
CCn1c(C(=O)N2CCC(C(=O)O)CC2)cc2sccc21	x	x	2.4	-5.0
C[C@@H]1CCCCO[C@H](CN(C)CC2CCCCC2)[C@@H](C)CN([C@H](C)CO)C(=O)c2cc(NC(=O)Nc3ccc(C(F)(F)F)cc3)ccc2O1	-0.259	-11.5	x	94.6*
CCOC(=O)c1sc2ncn3c(-c4ccc(C)cc4)nnc3c2c1C	x	x	-0.2	197.9*
C[C@H]1CN([C@@H](C)CO)C(=O)Cc2cc(NS(=O)(=O)c3cn(C)cn3)ccc2O[C@H]1CN(C)Cc1ccc(Oc2ccccc2)cc1	0.0687	-2.9	x	88.6*
CC1COC(c2cccn2Cc2ccc(Cl)cc2)=N1 (stereo not drawn)	x	x	1.3	x
C[C@H]1CN([C@@H](C)CO)C(=O)c2cccc(NC(=O)Nc3ccccc3)c2O[C@@H]1CN(C)Cc1ccc(Cl)c(Cl)c1	0.105	6.5	2.5	89.1*
O=C1O[C@H](c2ccccc2)[C@H](c2ccccc2)N2[C@H]1[C@@H](C(=O)O)[C@]1(C(=O)Nc3ccccc31)[C@H]2c1ccccc1OCCO	0.288	x	x	12.7
C[C@@H]1CN([C@H](C)CO)C(=O)c2cccc(NC(=O)Nc3ccccc3)c2O[C@@H]1CN(C)Cc1ccc(Cl)c(Cl)c1	-0.169	11.6	-2.3	15.1
CCOC(OCC)P(=O)(O)CCCNCc1ccc(Cl)c(Cl)c1	0.0957	87.6*	28.8	8.1
COc1cc(-c2cc(=O)c3c(O)c(OC)c(OC)c(OC)c3o2)cc(OC)c1OC	-0.351	-43.2	-2.5	99.0*
Cc1cccc(N=C2NC(=O)/C(=C3/C(=O)N(CC(=O)O)c4ccccc43)S2)c1C	x	x	-1.3	-15.8
COC(=O)Nc1nc2ccc(-c3n[nH]c(=O)c4ccccc34)cc2[nH]1	0.153	-8.2	16.7	2.3
COc1ccc(CN(C)C[C@@H]2OCCCC[C@@H](C)Oc3ccc(NS(=O)(=O)c4ccc(OC)cc4)cc3C(=O)N([C@H](C)CO)C[C@@H]2C)cc1	0.329	-7.4	x	172.1*
Cc1ccc(S(=O)(=O)CCSc2sc(C#N)c3c2C(=O)CC(C)(C)C3)cc1	0.079	-17.0	1.3	124.8*
C=CCOC(=O)[C@H]1[C@@H]2C(=O)O[C@@H](c3ccccc3)[C@@H](c3ccccc3)N2[C@@H](c2ccc(OCCOC(=O)[C@@H]3C[C@@H]4C(=O)NCC(=O)N4[C@@H]3c3ccc(O)cc3)cc2)[C@]12C(=O)Nc1ccc(I)cc12	-0.26	x	x	9.4
SMILES	YB-1 expression	MITF inhib	BJeLR viab HTS	U2OS ROS induce
COc1ccc([N+](=O)[O-])cc1NC(=O)C1(c2ccc(OC)c(OC)c2)CCCCC1	x	11.1	x	149.4*
COCCOC(=O)N1C(=O)[C@@]2(c3ccccc31)[C@H](C(N)=O)[C@H]1C(=O)O[C@H](c3ccccc3)[C@H](c3ccccc3)N1[C@@H]2c1ccccc1OCCO	-0.253	x	x	72.9
CC1=NN(c2ccccc2)C(c2ccc(OCC(=O)NCCC3=CCCCC3)cc2)C1 (stereo not drawn)	x	x	-7.8	x
CC(C)C[C@H]1C(=O)N2CCC[C@H]2[C@]2(O)O[C@](NC(=O)[C@@H]3C=C4c5cccc6[nH]c(Br)c(c56)C[C@H]4N(C)C3)(C(C)C)C(=O)N12	0.278	72.7	-9.8	106.9*
CC(C)(C)c1oc(C(=O)Nc2ccc3c(c2)oc2ccccc23)cc1COCC(F)(F)F	x	x	11.9	24.1
O=C(NCc1ccco1)c1ccc(-n2c(=S)[nH]c3ccccc3c2=O)cc1	x	x	0.7	3.4
C[C@@H]1CCCCO[C@@H](CN(C)C(=O)Nc2cccc3ccccc23)[C@@H](C)CN([C@H](C)CO)C(=O)c2cc(NS(=O)(=O)c3ccc(Cl)cc3)ccc2O1	-0.298	23.8	x	107.3*
C[C@@H]1CN([C@@H](C)CO)C(=O)c2cccc(NC(=O)Nc3ccccc3)c2O[C@@H]1CN(C)Cc1ccc(Oc2ccccc2)cc1	0.255	-9.5	-5.3	86.8*
CCOc1ccc(Br)cc1C1CC(=O)Nc2c1ccc(C)c2C (stereo not drawn)	x	x	-0.7	x
C[C@@H]1CCCCO[C@H](CN(C)Cc2ccc(Cl)c(Cl)c2)[C@@H](C)CN([C@H](C)CO)C(=O)c2cc(NC(=O)Cc3ccccc3)ccc2O1	0.257	15.3	x	25.3
C[C@@H]1CCCCO[C@@H](CN(C)C(=O)NC2CCCCC2)[C@@H](C)CN([C@H](C)CO)C(=O)c2cc(NC(=O)Nc3cccc4ccccc34)ccc2O1	-0.876	10.2	x	139.5*
Cc1nc2ccccc2c2oc(C(=O)N3CCC(C)CC3)cc12	x	x	-1.5	x
C=CCNC(=O)[C@@H]1[C@H]2C(=O)O[C@H](c3ccccc3)[C@H](c3ccccc3)N2[C@H](c2ccccc2OCCO)[C@@]12C(=O)N(C(=O)OCCOC)c1ccccc12	-0.196	x	x	183.4*
C[C@@H]1CCCCO[C@H](CN(C)C(=O)Nc2ccccc2)[C@@H](C)CN([C@H](C)CO)C(=O)c2cc(NC(=O)CCC(F)(F)F)ccc2O1	-0.00456	-6.6	x	19.4
CCOC(=O)c1cn(CC(=O)Nc2ccccc2)nn1	x	x	-7.5	x
C[C@@H]1CN([C@H](C)CO)C(=O)Cc2cc(NS(=O)(=O)c3cccs3)ccc2O[C@H]1CN(C)Cc1ccc(-c2ccccc2)cc1	-0.296	10.7	x	96.5*
C[C@H](CO)N1C[C@H](C)[C@H](CN(C)Cc2ccc(Cl)c(Cl)c2)Oc2ccc(NS(=O)(=O)c3cn(C)cn3)cc2CC1=O	13*	0.4	x	17.1
COC(=O)/C=C/S(=O)(=O)c1ccc(NC(C)=O)cc1	-0.387	21.4	16.4	121.0*
O=C(Oc1cccc2cccnc12)c1cn(-c2ccccc2)nc1-c1ccccc1	x	x	-3.0	x
C[C@@H]1CCCCO[C@H](CN(C)C(=O)Nc2ccccc2)[C@@H](C)CN([C@H](C)CO)C(=O)c2cc(NC(=O)c3ccccc3)ccc2O1	4.38*	-8.4	x	13.8
C[C@H]1CN([C@@H](C)CO)C(=O)Cc2cc(NS(=O)(=O)c3cn(C)cn3)ccc2O[C@H]1CN(C)Cc1ccc(Cl)c(Cl)c1	0.125	-5.7	x	0.2
Cc1cc(C)n2nc(SCC(=O)NC(C)CCc3ccccc3)nc2n1 (stereo not drawn)	x	x	0.2	-4.3
COc1ccc(NC(=O)Nc2cccc3c2O[C@@H](CN(C)S(C)(=O)=O)[C@H](C)CN([C@@H](C)CO)C3=O)cc1	0.737	-9.0	x	111.5*

Screening data as filed in PubChem BioAssay.
